Screens from PubChem.
LYPLA2 inh: LYPLA2 inhibitors, primary screen, counter-screen for PME1 inhibitor project, biochemical, fluorescence polarization, FP-Rh probe ABPP | Acyl-protein thioesterase 2 (Homo sapiens), O95372 | recombinant LYPLA2 | inhibition, % at 5.9 µM | 0.38% of 320,000 active | AID 2177, 2009;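 active means inhibition above the screen-wide mean plus 3 SD, limit set per campaign, cut at about 26% in these data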;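 further: 0% = LYPLA2 with DMSO and 100% = wells lacking LYPLA2 enzyme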
PME-1 primary: PME-1 inhibitors via competitive probe labeling, primary screen, biochemical, fluorescence polarization, FP-Rh probe, HTS | inhibition, % at 5.9 µM | recombinant PME-1 | Protein phosphatase methylesterase 1 (Homo sapiens), Q9Y570 | 0.53% of 320,000 active;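 active means inhibition above the campaign mean of all compounds plus 3 SD, cut at about 26% in these data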;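 further: competitive labeling of PME-1 active site by serine hydrolase directed probe; 0% = PME-1 with DMSO and 100% = wells lacking PME-1 enzyme; inhibitors block probe labeling so polarization falls and inhibition rises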
Fam108B inh: mouse Fam108B serine hydrolase inhibitors, primary screen, counter-screen for RBBP9 inhibitor project, biochemical, fluorescence polarization; recombinant Fam108B, FP-Rh probe fluorescence polarization; inhibition, % at 9.51 µM; 0.33% of 300,000 active;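 active means inhibition above the screen mean inhibition plus 3 SD, computed separately per campaign, cut at about 18% in these data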;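 further: inhibitors lower polarization as less probe binds the enzyme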
LYPLA1 inh: LYPLA1 inhibitors, primary screen, counter-screen for PME1 inhibitor project, biochemical, fluorescence polarization, FP-Rh probe ABPP | 0.16% of 320,000 active | inhibition, % at 5.9 µM | recombinant LYPLA1;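 active means inhibition above the mean of all tested compounds plus 3 SD, set per campaign, cut at about 14% in these data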;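 further: inhibitors block serine hydrolase probe labeling of LYPLA1 so polarization falls; 0% = enzyme with DMSO and 100% = wells lacking LYPLA1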
Target sequence (O75608 whole entry, looked up): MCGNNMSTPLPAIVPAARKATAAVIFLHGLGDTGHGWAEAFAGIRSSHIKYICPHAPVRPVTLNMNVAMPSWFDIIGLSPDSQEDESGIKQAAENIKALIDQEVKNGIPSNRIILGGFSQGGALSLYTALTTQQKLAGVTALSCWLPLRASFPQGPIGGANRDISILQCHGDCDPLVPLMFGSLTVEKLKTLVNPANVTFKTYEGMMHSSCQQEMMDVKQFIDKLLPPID
GSTO1 counter: inhibitors of recombinant GSTO1, primary screen, counter-screen for RBBP9 inhibitor project, biochemical, fluorescence polarization; Glutathione S-transferase omega-1 (Homo sapiens), P78417; activity-based probe fluorescence polarization; inhibition, % at 5.96 µM; 1.1% of 300,000 active; AID 1974, 2009;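 active means inhibition above the campaign mean inhibition plus 3 SD, cut at about 35% in these data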;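 further: 0% = GSTO1-1 with DMSO and 100% = wells lacking GSTO1-1 enzyme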
Target sequence (P78417 whole entry, looked up): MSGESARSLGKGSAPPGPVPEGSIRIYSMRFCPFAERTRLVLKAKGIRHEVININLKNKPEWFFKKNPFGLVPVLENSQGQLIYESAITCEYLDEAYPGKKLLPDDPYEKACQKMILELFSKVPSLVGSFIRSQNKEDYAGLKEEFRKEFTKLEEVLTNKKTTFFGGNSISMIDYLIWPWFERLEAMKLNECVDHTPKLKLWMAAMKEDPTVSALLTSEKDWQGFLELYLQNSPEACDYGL
PREPL inh: PREPL enzyme inhibitors, primary screen, biochemical, fluorescence polarization. Prolyl endopeptidase-like (Homo sapiens), Q4J6C6. recombinant PREPL, fluorescence polarization activity-based probe. inhibition, % at 5.96 µM. 0.68% of 320,000 active. AID 2751, 2010; in the data active means inhibition above about 43%;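 further: 0% = enzyme with DMSO and 100% = wells lacking enzyme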
An asterisk follows results filed as active; x = no result shown. The list is not random: actives were taken first. Their share in the collection is about 1.9%.

SMILES	LYPLA2 inh	PME-1 primary	Fam108B inh	LYPLA1 inh	GSTO1 counter	PREPL inh
O=C(N/N=C\c1cc(Br)c(Br)o1)c1cncc(Br)c1	-6	0	4	-6	-5	0
O=C(/C=C1\NC2(CCCC2)Cc2ccccc21)C(=O)N/N=C/c1ccc(O)c(O)c1	-7	32*	11	-13	3	42
O=C(NCc1cccs1)C1CCCN1C(=O)Nc1ccccc1Cl (stereo not given)	4	5	-1	1	1	0
O=C(c1sc2ccccc2c1Cl)N1CCN(c2ncccn2)CC1	11	28*	9	5	-1	-4
CC(=O)c1cccc(NC(=O)COC(=O)CCC(=O)c2ccc(F)cc2)c1	x	x	x	x	x	9
C/C(=N\Nc1nc2ccccc2s1)c1ccc(Br)s1	-12	51*	-3	-10	-2	26
COC(=O)CCCC1=CC2=CC(=O)C(C)(OC(=O)c3cccs3)C(=O)C2=CO1 (stereo not given)	4	8	3	8	39*	10
O=C(COC(=O)c1ccc2c(c1)C(=O)N(Cc1ccco1)C2=O)NCC(F)(F)F	-1	-1	0	1	11	-10
CCn1c(SCC(=O)N/N=C(\C)c2ccncc2)nnc1-c1ccc(C)cc1	4	0	0	3	-6	-4
COc1ccc(/C(C)=C2/SC(=S)N(CCC(=O)O)C2=O)cc1	1	27*	-1	-2	2	9
Cc1ccc(S(=O)(=O)NCc2ccc(C(=O)N3CCc4ccccc4C3)cc2)cc1	10	-3	1	-5	-4	24
NS(=O)(=O)c1ccc(-c2ccc(/C=N/Nc3ccc(C(=O)O)cc3)o2)cc1	-8	-12	5	-3	-3	19
CCN(CC)c1ccc(N2C(=NC(=O)C3CCCO3)SC3CS(=O)(=O)CC32)cc1 (stereo not given)	4	6	1	2	0	3
Cc1ccc(-n2nc(C)c(NC(=O)CCl)c2C)cc1	7	10	12	4	84*	-8
COc1ccccc1Nc1nc(-c2sc(NC(=O)c3ccc([N+](=O)[O-])cc3)nc2C)cs1	-5	24	25*	-13	11	11
CCCCC1=CC2=CC(=O)C(C)(OC(=O)c3cnc4ccccc4n3)C(=O)C2=CO1 (stereo not given)	25	31*	19*	23*	29	29
Cn1c(N)c(C(=O)COC(=O)/C=C/c2cccc(Br)c2)c(=O)n(C)c1=O	6	1	x	-1	x	38
CCN1C(=O)c2cccc3c(NS(=O)(=O)c4ccc(NC(C)=O)cc4)ccc1c23	-2	-1	-1	3	-2	5
CCOC(=O)c1[nH]c(C)c(C(=O)N2CCN(c3ccc(OC)cc3)CC2)c1C	1	-3	-3	-2	8	15
CCOc1cc(C2NN=C(c3ccc(C)cc3)S2)ccc1O (stereo not given)	6	8	25*	-2	-17	14
O=C1CCC(C(=O)NCc2ccccc2)N1 (stereo not given)	-2	3	3	2	9	19
O=C(NC1CCCc2ccccc21)C1CCN(c2c3c(nc4ncnn24)CCC3)CC1 (stereo not given)	-3	6	2	-3	5	2
Cc1oncc1-c1csc(-c2ccccc2Cl)n1	-3	-5	2	-7	2	-110
Cc1ccc(OC(C)C(=O)N=Nc2c(O)[nH]c3ccc([N+](=O)[O-])cc23)cc1 (stereo not given)	4	5	7	0	36*	14
COc1ccc(CCn2c(NN=C(C)C)nc3c2c(=O)[nH]c(=O)n3C)cc1	8	9	4	4	46*	10
SMILES	LYPLA2 inh	PME-1 primary	Fam108B inh	LYPLA1 inh	GSTO1 counter	PREPL inh
CCOC(=O)N1CC=C2C(C#N)=C(N)C(C#N)(C#N)[C@H](c3cccs3)C2C1 (stereo not given in full)	-1	31*	0	0	-2	-3
Cc1ccc2c(c1)Oc1ccc([N+](=O)[O-])cc1C(=O)N2	5	4	-4	-3	5	-2
O=S(=O)(c1ccc2c(c1)OCCO2)N1CCN(S(=O)(=O)c2ccccn2)CC1	x	x	x	x	x	21
CCNC(=S)N=Nc1c(O)[nH]c2ccc([N+](=O)[O-])cc12	2	7	6	-1	45*	15
COc1ccc(/C=N/NC(=O)c2cc3cc(OC)c(OC)cc3[nH]2)cc1	4	27*	5	7	-8	23
O=C(Nc1ccc(COc2ccccc2)cc1)Nc1cccc(C(=O)O)c1	5	1	0	0	0	14
O=C(O)COc1ccc(Br)cc1C(c1c(C(=O)O)[nH]c2ccccc12)c1c(C(=O)O)[nH]c2ccccc12	3	0	7	1	55*	3
COc1cc(/C=N/NC(=O)C(Cc2c[nH]c3ccccc23)NC(=O)OCc2ccccc2)cc([N+](=O)[O-])c1O (stereo not given)	0	29*	13	-4	26	38
Nc1c2c(nc3sc4c(c13)CCCC4)-c1ccccc1CC2	0	12	1	-1	-12	5
CN(C)c1ccc(NC(=O)Nc2cccc(Cl)c2)cc1	3	32*	5	-4	9	19
O=C(Nc1ccccc1-c1ccccc1)c1ccccc1	7	-1	-2	2	6	10
Nc1ccc(Nc2ccccc2N)cc1	-5	3	9	-4	19	94*
Cc1c(NS(=O)(=O)c2cc(C(=O)NCCN(C)C)ccc2Cl)c(=O)n(-c2ccccc2)n1C	3	5	7	-1	37*	24
Cc1c(Cl)c([N+](=O)[O-])nn1CCCC(=O)Nc1ccc(Cl)cc1Cl	-10	2	3	-4	1	21
COc1ccccc1N1CCN(/N=C/c2ccc(O)c(O)c2)CC1	-11	-7	3	-6	51*	0
CCOc1cc(/C=N/Nc2ncnc(Cl)c2N)ccc1O	3	-4	5	0	9	11
CCN(CC(=O)Nc1ccc(NC(C)=O)cc1)C(=O)c1cccc2ccccc12	-3	-1	x	-3	x	-15
CC(C(=O)N1CCc2ccccc21)N(C)CC(=O)Nc1ccccc1Cl (stereo not given)	-1	13	x	-2	x	-6
Cc1ccc(NCC(O)C(O)C(O)CO)c(N=Nc2ccccc2)c1C (stereo not given)	12	52*	1	3	10	11
